Consider ten compounds from PubChem BioAssay (Tox21).

Molecules are shown by their SMILES. “And” between values parts separate entries of the source, which are not always exact repeats. Equal values may be shown once. Results filed as inconclusive are left out. The source made the active and inactive calls. Unless noted, calls follow the shape of the dose curve; as a rule, active = well fitted curve in the direction sought with a large enough effect in the repeat runs; inconclusive = weak or mixed curves; inactive = no such curve, though single readings can be large; an effect the other way counts as inactive or inconclusive.

The nature of experiment [1]: qHTS assay to identify small molecule agonists of the vitamin D receptor (VDR) signaling pathway - cell viability counter screen (AID 743224). Also: series mostly up to about 63 µM; nearly all actives have a fitted effect of over 50% in size. The gist of the method: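 VDR-bla cells, 4 h after plating, exposed to compounds for 16 h at 37C; viability then read in the same wells as CellTiter-Glo luminescence after 30 min at room temperature, following the bla FRET read.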

Experiment [2] in a line: qHTS assay to identify small molecule antagonists of the vitamin D receptor (VDR) signaling pathway - cell viability counter screen (AID 743225). Also: nearly all actives have a fitted effect of over 50% in size. The gist of the method: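 Same-well multiplex: following 16 h treatment of HEK 293T cells carrying a UAS-driven beta-lactamase reporter with compound and agonist (3 nM final), and a 2 h FRET substrate step, CellTiter-Glo was added and luminescence read after 30 min.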
(In general: In qHTS, concentration-response curves come from the screen itself.)

Experiment [3] is described as follows: qHTS assay to identify small molecule agonists of the NFkB signaling pathway (AID 1159509; active = well fitted curve in the direction sought with a large enough effect in the signal ratio in the repeat runs, not every such curve was filed as active; the % refers to the signal ratio; also: series mostly up to about 61 µM). The gist of the method: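 ME-180 NFkB-bla, 2,000 cells/well, overnight plating; cpd pinned in DMSO, 5 h 37 C; B/G FRET substrate 1.5 h RT; ex 405, em 460/530 nm.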
Experiment [4] is described as follows: qHTS assay to identify small molecule agonists of the NFkB signaling pathway - cell viability counter screen (AID 1159515; calls by dose curve; also: series mostly up to about 61 µM; nearly all actives have a fitted effect of over 55% in size). The gist of the method:
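NFkB-bla ME-180 cells, 2,000/well, plated overnight at 37 C; compound added for 5 hr at 37 C. Viability read in the same wells as the bla reporter, by CellTiter-Glo luminescence after 30 min at room temperature.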

Experiment [5] can be described thus: qHTS assay to identify small molecule agonists of the endoplasmic reticulum stress response signaling pathway (AID 1159516; active = well fitted activation curve with a large enough effect in the signal ratio in the repeat runs, not every such curve was filed as active; the % refers to the signal ratio). Summed up: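 CellSensor ESRE-bla HeLa cells, 1,500 per well, plated overnight, then exposed to compounds for 5 hr at 37 C. Beta-lactamase reporter read with LiveBLAzer B/G FRET substrate after 2 hr at room temperature, 405 nm excitation, 460 and 530 nm emission.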

A short description of experiment [6]: qHTS assay to identify small molecule agonists of the endoplasmic reticulum stress response signaling pathway - cell viability counter screen (AID 1159517; calls by dose curve;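 also: HeLa cells carrying an ER stress response element beta-lactamase reporter; series mostly up to about 61 µM; nearly all actives have a fitted effect of over 50% in size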). Summed up:
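ESRE-bla HeLa cells, 1,500 per well, seeded overnight then treated with compounds for 5 hr at 37 C. After the beta-lactamase read, viability in the same wells is measured by CellTiter-Glo luminescence after 30 min at room temperature.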

A short description of experiment [7]: qHTS assay to identify small molecule antagonists of the retinoid-related orphan receptor gamma (ROR-gamma) signaling pathway - cell viability counter screen (AID 1159520). Also: nearly all actives have a fitted effect of over 50% in size. Summed up:
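Tet-on ROR gamma CHO cells were given compounds for 2 hr, then doxycycline hyclate at 1 uM final, and incubated 16 hr at 37 C. Viability was measured as ATP content by CellTiter-Glo luminescence.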

The target of experiment [8] is Nuclear receptor ROR-gamma (Homo sapiens) (UniProt P51449). The experiment is described as follows: qHTS assay to identify small molecule antagonists of the retinoid-related orphan receptor gamma (ROR-gamma) signaling pathway (AID 1159521). Summed up:
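Inducible-expression reporter assay: doxycycline (1 uM final) switched on RORγ in CHO cells bearing a ROR response element-luciferase construct, with test compounds present from 2 h beforehand. Decreased luminescence after 16 h defined antagonist activity.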

The nature of experiment [9]: qHTS assay to identify small molecule agonists of the AP-1 signaling pathway - cell viability counter screen (AID 1159525; calls by dose curve; also: nearly all actives have a fitted effect of over 55% in size). Summed up:
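AP-1-bla ME-180 cells in Opti-MEM with 0.5% dialyzed FBS, compound exposure 5 h at 37 C in 15-point titration. Viability read in the same wells as ATP content by CellTiter-Glo luminescence, normalised to tetra-n-octylammonium bromide and DMSO controls.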

Experiment [10] in a line: qHTS assay to identify small molecule agonists of the AP-1 signaling pathway (AID 1159526; calls by dose curve).
For experiment [11], the target named is Retinoic acid receptor RXR-alpha (Homo sapiens) (UniProt P19793). The experiment is described as follows: qHTS assay to identify small molecule agonists of the RXR signaling pathway (AID 1159527; calls by dose curve; also: nearly all actives have a fitted effect of over 35% in size). The gist of the method: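 Compounds in DMSO were added to RXR-alpha-UAS-bla HEK 293T cells kept in 2% charcoal-stripped serum, and incubated 16 hr at 37 C with 5% CO2. Reporter signal came from a 2 hr B/G FRET substrate step.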
Retinoic acid receptor RXR-alpha (Homo sapiens), sequence (P19793 whole entry, looked up): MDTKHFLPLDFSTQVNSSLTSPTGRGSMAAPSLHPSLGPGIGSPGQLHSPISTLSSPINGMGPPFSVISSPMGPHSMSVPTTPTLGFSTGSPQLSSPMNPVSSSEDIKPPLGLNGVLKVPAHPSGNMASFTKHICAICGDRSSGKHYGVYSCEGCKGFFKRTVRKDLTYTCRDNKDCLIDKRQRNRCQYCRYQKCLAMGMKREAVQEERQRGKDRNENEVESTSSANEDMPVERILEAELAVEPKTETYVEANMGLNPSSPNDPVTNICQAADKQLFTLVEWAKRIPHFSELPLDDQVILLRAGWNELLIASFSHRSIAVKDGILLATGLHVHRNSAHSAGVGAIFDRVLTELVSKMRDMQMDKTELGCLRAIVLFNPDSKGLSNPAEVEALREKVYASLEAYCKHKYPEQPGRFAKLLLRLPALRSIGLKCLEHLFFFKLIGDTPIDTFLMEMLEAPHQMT

Experiment [12] in a line: qHTS assay to identify small molecule antagonists of the retinoid acid receptor (RAR) signaling pathway - cell viability counter screen (AID 1159551). Also: nearly all actives have a fitted effect of over 35% in size. The gist of the method:
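C3RL4 RARE-luciferase cells, 1,000/well, incubated overnight, then dosed with compound plus 1 uM retinol (final). After 6 hr at 37 C, viability read by CellTiter-Glo ATP luminescence following 30 min at room temperature.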

The nature of experiment [13]: qHTS assay to identify small molecule agonists of the retinoic acid receptor (RAR) signaling pathway (AID 1159553). Also: potency is read from the fitted curve at half-maximal effect. Summed up: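 C3RL4 RARE-luciferase cells were seeded at 1,000/well and grown overnight at 37 C, then exposed to compounds for 6 hr at 37 C, 5% CO2. Luciferase reagent was added and luminescence was read after 30 min at room temperature.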
The nature of experiment [14]: qHTS assay to identify small molecule agonists of the RXR signaling pathway - cell viability counter screen (AID 1159529). The gist of the method:
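Counter screen: CellTiter-Glo luminescence. Cells: RXR-alpha-UAS-bla HEK 293T. Medium: 2% charcoal-stripped FBS. Treatment: 16 h, 37 C. Reagent incubation: 30 min, RT.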

A short description of experiment [15]: qHTS assay to identify small molecule antagonists of the retinoic acid receptor (RAR) signaling pathway (AID 1159552; also: nearly all actives have a fitted effect of over 50% in size). The gist of the method: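 Antagonism of retinol-induced RARE reporter activity was measured in C3RL4 cells. Exposure to compounds and 1 uM final retinol lasted 6 hr at 37 C, with luminescence as endpoint.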
The nature of experiment [16]: qHTS assay to identify small molecule antagonists of the estrogen related receptor (ERR) signaling pathway - cell viability counter screen (AID 1224818). Also: series mostly up to about 46 µM. Summed up:
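ERR cells, 2,000 per well, compound added after 6 h and incubated 17.5 h at 37 C. Viability read by CellTiter-Fluor fluorescence after a further 30 min at 37 C.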

A short description of experiment [17]: qHTS assay to identify small molecule antagonists of the estrogen related receptor signaling pathway with the pleiotropic PPARgamma coactivator (PGC) cell viability counter screen (AID 1224822; also: series mostly up to about 46 µM). The gist of the method:
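PGC/ERR cells rested 6 h, then compound-treated 17.5 h at 37 C. CellTiter-Fluor added for 30 min at 37 C, viability measured by fluorescence intensity.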

As for `c1ccc2c(c1)CCCC2`, the Potency result in experiment [1], in experiment [8], in [10] and in [11] was “inactive” in each case. Also, the compound was classed as inactive in experiment [2], in [3], in experiment [4], in [5], in experiment [6] and in [7]. Also, the compound was classed as inactive in experiment [9] and in [12].

For `CN(C)C(=O)Nc1cccc(C(F)(F)F)c1`, the Potency entry in [1], in experiment [8], in experiment [10], in experiment [11] and in [13] was “inactive” throughout. The call in experiment [2], in experiment [3], in experiment [4], in experiment [5], in [6] and in experiment [7] was inactive. In addition, the compound was called inactive in experiment [9] and in experiment [12].

`CNC(=O)O/N=C(\SC)C(=O)N(C)C`: the Potency result in [1], in experiment [8], in experiment [10], in experiment [11] and in experiment [13] was “inactive” in each case. The compound was classed as inactive in experiment [2], in experiment [3], in experiment [4], in experiment [5], in experiment [6] and in [7]. In addition, the call in experiment [9] and in experiment [12] was inactive.

In the case of `COC(=O)Nc1cccc(OC(=O)Nc2cccc(C)c2)c1`, the Potency result in experiment [1], in experiment [8], in [10] and in [11] was “inactive” each time. Besides, the result in experiment [2], in [3], in experiment [4], in [5], in experiment [6] and in [7] was inactive. For the same compound, the compound was classed as inactive in [9] and in experiment [12]. The Potency in [13] was 8.63 µM (active) and 19.3 µM (active).

Consider `CCSC(=O)N1CCCCCC1`, for which the Potency result in experiment [1], in [8], in [10], in experiment [11], in experiment [15] and in experiment [13] was “inactive” throughout. In addition, the compound was classed as inactive in [2], in experiment [3], in [4], in [5], in experiment [7] and in [9]. The compound was called inactive in [14] and in [12].

As to `Nc1ccc(N)cc1`, the Potency result in experiment [1], in experiment [8], in experiment [10], in experiment [11] and in [15] was “inactive” each time. The compound was called inactive in experiment [2], in experiment [3], in experiment [4], in experiment [5], in experiment [7] and in [9]. For the same compound, the result in experiment [14] and in experiment [12] was inactive. In addition, the Potency in experiment [13] was 34.4 µM (active) and 23.7 µM (active).

In the case of `[N-]=[N+]=CC(=O)OC[C@H](N)C(=O)O`, the Potency entry in experiment [1], in experiment [8], in experiment [10], in experiment [11], in experiment [15] and in experiment [13] was “inactive” in each case. Also, the compound was called inactive in experiment [2], in [3], in experiment [4], in experiment [5], in experiment [7] and in experiment [9]. Also, the result in experiment [14] and in experiment [12] was inactive.

In the case of `Cc1cc(Cl)ccc1OC(C)C(=O)O` (configuration not stated), the Potency result in experiment [1], in experiment [8], in experiment [10], in [11], in [15] and in experiment [13] was “inactive” in each case. Besides, the compound was classed as inactive in experiment [2], in [3], in experiment [4], in [5], in [7] and in experiment [9]. The result in experiment [14] and in [12] was inactive.

With `CN(C)NC(=O)CCC(=O)O`, the Potency result in [1], in experiment [8], in experiment [10], in experiment [11], in [15] and in experiment [13] was “inactive” each time. Also, the result in experiment [2], in experiment [3], in [4], in experiment [5], in experiment [7] and in experiment [9] was inactive. Further, the call in experiment [14] and in [12] was inactive.

For `Cc1cccc(C)c1NC(=O)CN1CCCC1=O`, the Potency result in experiment [1], in experiment [8], in experiment [10], in experiment [11], in experiment [15] and in experiment [13] was “inactive” each time. Besides, the result in experiment [2], in [3], in experiment [4], in [5], in [7] and in experiment [9] was inactive. The compound was classed as inactive in [14], in [12], in experiment [16] and in [17].
